Assay results published in ChEMBL document CHEMBL1961873, “Compounds: GSK PKIS; Assays: Nanosyn kinase panel” (2012).

Key:
[1] = target: T1, Inhibitor of nuclear factor kappa-B kinase subunit epsilon (Homo sapiens) (UniProt Q14164); details: at 1 µM;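 further: reported values are averaged percent inhibition figures against human IKKε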
T1 sequence (whole entry): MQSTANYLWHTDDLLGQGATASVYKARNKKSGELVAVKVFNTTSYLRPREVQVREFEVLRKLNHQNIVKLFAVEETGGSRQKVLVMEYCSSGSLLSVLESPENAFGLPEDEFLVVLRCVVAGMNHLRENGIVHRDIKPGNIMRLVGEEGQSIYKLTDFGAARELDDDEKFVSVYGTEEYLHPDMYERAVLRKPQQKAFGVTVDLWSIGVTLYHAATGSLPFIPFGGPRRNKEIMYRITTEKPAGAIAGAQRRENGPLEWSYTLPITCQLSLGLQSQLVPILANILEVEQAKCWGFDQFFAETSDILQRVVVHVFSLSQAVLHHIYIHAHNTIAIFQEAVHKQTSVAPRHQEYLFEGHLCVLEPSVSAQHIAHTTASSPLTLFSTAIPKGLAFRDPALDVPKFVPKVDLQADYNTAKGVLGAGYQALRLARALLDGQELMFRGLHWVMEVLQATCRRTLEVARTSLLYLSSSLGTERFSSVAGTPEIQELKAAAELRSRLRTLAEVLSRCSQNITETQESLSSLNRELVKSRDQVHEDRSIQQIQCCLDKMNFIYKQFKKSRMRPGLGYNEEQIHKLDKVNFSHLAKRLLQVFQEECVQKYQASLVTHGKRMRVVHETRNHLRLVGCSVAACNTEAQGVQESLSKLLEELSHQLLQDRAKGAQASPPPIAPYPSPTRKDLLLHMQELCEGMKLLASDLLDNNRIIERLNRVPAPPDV

[2] = target: T2, Serine/threonine-protein kinase Nek1 (Homo sapiens) (UniProt Q96PY6); details: at 0.1 µM
T2 sequence (whole entry): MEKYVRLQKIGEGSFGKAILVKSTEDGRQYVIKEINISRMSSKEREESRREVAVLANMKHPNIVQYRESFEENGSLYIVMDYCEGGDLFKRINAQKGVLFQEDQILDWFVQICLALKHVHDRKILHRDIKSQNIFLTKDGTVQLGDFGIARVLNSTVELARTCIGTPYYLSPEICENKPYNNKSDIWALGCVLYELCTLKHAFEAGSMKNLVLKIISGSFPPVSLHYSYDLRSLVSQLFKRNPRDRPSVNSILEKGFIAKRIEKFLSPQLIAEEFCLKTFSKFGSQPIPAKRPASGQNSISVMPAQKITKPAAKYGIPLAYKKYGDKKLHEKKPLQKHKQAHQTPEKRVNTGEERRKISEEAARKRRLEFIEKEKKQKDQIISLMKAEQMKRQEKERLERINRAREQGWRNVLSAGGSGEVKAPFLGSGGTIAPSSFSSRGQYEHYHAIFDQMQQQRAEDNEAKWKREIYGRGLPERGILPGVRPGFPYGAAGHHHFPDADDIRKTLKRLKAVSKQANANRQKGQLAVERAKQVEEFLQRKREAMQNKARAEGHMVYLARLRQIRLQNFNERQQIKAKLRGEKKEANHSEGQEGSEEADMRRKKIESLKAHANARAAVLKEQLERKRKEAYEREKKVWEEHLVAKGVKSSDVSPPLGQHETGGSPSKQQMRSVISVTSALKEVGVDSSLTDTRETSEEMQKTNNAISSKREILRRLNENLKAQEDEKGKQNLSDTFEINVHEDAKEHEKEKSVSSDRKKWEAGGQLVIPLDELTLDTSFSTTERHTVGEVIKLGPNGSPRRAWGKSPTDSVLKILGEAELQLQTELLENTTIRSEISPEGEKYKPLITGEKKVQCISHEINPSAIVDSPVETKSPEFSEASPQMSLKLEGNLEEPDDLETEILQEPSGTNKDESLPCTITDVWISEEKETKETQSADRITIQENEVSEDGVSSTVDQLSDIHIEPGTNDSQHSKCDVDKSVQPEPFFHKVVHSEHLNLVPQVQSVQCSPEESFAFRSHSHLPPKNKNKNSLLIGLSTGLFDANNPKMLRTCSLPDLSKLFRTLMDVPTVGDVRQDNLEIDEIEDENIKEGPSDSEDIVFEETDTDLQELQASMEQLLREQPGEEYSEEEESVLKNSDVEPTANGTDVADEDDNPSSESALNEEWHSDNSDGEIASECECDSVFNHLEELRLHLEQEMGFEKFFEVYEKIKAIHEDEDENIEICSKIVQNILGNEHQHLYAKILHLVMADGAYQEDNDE

[3] = target: T2, Serine/threonine-protein kinase Nek1 (Homo sapiens); details: at 1 µM
[4] = target: T3, Serine/threonine-protein kinase Nek2 (Homo sapiens) (UniProt P51955); details: at 0.1 µM
T3 sequence (whole entry): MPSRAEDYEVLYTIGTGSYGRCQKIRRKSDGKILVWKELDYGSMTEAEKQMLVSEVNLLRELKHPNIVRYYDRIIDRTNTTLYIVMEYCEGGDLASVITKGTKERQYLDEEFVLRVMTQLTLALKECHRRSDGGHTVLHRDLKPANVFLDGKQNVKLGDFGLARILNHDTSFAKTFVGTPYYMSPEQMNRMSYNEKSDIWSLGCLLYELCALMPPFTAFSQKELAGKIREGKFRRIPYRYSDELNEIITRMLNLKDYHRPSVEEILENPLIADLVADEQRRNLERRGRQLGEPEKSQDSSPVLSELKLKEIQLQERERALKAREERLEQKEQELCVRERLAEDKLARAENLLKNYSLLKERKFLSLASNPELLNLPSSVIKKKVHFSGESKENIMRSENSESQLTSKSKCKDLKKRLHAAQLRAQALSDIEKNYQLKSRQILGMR

[5] = target: T3, Serine/threonine-protein kinase Nek2 (Homo sapiens); details: at 1 µM
[6] = target: Serine/threonine-protein kinase Nek6 (Homo sapiens) (UniProt Q9HC98); details: at 0.1 µM
[7] = target: Serine/threonine-protein kinase Nek6 (Homo sapiens) (UniProt Q9HC98); details: at 1 µM
[8] = target: Serine/threonine-protein kinase Nek7 (Homo sapiens) (UniProt Q8TDX7); details: at 0.1 µM
[9] = target: Serine/threonine-protein kinase Nek7 (Homo sapiens) (UniProt Q8TDX7); details: at 1 µM
[10] = target: T4, Serine/threonine-protein kinase Nek9 (Homo sapiens) (UniProt Q8TD19); details: at 0.1 µM
T4 sequence (whole entry): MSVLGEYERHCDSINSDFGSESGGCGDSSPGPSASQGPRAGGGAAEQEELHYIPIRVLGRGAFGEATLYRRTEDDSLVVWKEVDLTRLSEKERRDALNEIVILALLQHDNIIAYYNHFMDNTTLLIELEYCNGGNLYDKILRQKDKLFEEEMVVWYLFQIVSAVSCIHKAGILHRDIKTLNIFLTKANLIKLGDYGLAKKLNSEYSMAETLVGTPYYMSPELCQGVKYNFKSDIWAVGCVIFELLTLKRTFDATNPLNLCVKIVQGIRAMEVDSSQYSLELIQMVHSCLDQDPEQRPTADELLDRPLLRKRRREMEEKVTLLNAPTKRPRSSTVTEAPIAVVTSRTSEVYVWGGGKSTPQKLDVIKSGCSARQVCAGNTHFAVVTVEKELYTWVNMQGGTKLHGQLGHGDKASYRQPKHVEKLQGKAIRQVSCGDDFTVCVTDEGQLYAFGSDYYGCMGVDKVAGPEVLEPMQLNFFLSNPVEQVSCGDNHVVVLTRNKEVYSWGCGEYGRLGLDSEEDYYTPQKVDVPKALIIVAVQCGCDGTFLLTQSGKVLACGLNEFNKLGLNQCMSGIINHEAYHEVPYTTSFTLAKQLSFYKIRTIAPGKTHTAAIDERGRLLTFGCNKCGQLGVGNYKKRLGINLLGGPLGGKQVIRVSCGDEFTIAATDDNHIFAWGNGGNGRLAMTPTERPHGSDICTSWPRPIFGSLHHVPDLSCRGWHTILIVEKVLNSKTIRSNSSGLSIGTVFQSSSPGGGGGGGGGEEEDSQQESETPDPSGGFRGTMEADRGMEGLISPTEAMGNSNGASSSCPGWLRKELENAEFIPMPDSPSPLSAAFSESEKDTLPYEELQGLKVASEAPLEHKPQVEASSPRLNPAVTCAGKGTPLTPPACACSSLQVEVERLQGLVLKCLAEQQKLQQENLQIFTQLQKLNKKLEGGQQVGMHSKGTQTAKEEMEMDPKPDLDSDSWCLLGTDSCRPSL

[11] = target: T4, Serine/threonine-protein kinase Nek9 (Homo sapiens); details: at 1 µM
[12] = target: Serine/threonine-protein kinase PLK1 (Homo sapiens) (UniProt P53350); details: at 0.1 µM
[13] = target: Serine/threonine-protein kinase PLK1 (Homo sapiens) (UniProt P53350); details: at 1 µM
[14] = target: T5, Dual specificity protein kinase TTK (Homo sapiens) (UniProt P33981); details: at 0.1 µM
T5 sequence (whole entry): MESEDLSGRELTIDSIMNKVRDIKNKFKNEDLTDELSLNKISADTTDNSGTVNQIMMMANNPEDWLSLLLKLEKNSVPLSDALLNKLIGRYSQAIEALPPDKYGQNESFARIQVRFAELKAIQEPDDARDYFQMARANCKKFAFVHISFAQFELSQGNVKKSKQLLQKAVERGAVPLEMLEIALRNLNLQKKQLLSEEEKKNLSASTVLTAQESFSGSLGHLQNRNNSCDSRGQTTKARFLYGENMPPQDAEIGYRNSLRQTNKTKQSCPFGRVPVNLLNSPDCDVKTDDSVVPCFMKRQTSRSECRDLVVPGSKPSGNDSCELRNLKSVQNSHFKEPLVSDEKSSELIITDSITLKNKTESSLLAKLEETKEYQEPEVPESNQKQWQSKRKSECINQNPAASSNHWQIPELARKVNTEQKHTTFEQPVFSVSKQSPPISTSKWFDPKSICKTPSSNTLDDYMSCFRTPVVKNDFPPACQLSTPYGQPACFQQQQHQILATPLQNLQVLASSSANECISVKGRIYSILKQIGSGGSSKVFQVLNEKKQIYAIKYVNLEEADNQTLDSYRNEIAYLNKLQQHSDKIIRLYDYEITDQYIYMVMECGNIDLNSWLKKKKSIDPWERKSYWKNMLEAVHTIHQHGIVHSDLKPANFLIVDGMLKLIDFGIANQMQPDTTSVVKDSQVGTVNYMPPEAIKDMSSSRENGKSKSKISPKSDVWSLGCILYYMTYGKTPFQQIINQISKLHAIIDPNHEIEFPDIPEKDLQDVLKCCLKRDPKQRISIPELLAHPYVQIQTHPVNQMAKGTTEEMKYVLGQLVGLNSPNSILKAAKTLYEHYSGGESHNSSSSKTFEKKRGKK

[15] = test system: T6, Receptor-type tyrosine-protein kinase FLT3 (Homo sapiens), P36888 [D835Y]; details: at 1 µM
T6 sequence (whole entry): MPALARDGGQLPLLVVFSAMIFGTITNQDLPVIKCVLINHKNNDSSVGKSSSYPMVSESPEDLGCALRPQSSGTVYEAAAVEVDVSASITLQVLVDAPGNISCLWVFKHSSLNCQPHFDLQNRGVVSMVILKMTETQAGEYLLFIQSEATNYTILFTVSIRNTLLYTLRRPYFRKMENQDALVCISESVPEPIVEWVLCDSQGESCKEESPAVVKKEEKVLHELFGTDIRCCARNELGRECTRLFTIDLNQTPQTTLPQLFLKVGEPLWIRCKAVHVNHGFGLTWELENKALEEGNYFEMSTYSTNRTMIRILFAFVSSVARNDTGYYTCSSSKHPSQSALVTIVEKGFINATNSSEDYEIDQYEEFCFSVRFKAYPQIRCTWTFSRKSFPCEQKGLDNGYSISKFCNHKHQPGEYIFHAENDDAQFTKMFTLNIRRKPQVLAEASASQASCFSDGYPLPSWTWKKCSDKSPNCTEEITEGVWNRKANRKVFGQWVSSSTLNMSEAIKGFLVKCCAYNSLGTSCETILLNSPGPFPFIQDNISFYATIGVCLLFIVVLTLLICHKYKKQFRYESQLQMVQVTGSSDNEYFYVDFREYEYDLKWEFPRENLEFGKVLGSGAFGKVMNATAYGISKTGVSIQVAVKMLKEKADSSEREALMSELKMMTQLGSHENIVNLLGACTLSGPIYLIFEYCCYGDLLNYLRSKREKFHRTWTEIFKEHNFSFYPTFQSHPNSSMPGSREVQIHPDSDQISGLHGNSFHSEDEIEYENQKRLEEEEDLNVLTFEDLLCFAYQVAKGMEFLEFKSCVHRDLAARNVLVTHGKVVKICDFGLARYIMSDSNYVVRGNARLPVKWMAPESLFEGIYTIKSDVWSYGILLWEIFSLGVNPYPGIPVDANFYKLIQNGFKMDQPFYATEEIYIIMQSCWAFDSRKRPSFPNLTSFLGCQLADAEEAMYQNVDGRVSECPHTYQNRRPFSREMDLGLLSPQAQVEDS

[16] = target: Vascular endothelial growth factor receptor 3 (Homo sapiens) (UniProt P35916); details: at 0.1 µM
[17] = target: Vascular endothelial growth factor receptor 3 (Homo sapiens) (UniProt P35916); details: at 1 µM
[18] = target: Macrophage colony-stimulating factor 1 receptor (Homo sapiens) (UniProt P07333); details: at 0.1 µM
[19] = target: Macrophage colony-stimulating factor 1 receptor (Homo sapiens) (UniProt P07333); details: at 1 µM
[20] = target: Tyrosine-protein kinase Fyn (Homo sapiens) (UniProt P06241); details: at 0.1 µM
Tyrosine-protein kinase Fyn (Homo sapiens), sequence (P06241 2-537 limits assumed): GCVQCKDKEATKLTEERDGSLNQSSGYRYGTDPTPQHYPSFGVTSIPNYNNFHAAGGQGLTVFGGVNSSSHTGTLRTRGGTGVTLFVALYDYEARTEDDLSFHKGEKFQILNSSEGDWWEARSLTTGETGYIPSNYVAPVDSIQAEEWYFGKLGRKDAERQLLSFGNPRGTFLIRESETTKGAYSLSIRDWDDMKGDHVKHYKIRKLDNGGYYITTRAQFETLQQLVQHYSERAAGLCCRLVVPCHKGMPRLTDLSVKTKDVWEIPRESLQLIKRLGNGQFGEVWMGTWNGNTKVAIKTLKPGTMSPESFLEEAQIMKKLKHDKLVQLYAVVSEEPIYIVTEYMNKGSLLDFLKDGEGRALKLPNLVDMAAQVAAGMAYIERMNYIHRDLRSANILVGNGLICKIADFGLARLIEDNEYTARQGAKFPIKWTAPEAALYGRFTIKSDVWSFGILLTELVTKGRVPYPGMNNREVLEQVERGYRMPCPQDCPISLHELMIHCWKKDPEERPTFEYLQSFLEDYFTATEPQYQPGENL

Serine/threonine-protein kinase Nek7 (Homo sapiens), sequence (Q8TDX7 whole entry, looked up): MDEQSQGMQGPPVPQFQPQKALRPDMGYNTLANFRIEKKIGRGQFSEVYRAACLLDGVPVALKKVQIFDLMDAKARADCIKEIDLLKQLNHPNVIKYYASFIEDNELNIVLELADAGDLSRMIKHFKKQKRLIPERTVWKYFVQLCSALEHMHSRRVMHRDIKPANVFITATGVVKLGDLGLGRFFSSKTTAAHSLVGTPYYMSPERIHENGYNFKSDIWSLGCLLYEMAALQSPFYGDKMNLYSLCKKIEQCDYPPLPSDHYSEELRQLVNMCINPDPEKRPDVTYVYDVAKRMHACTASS
Vascular endothelial growth factor receptor 3 (Homo sapiens), sequence (P35916 whole entry): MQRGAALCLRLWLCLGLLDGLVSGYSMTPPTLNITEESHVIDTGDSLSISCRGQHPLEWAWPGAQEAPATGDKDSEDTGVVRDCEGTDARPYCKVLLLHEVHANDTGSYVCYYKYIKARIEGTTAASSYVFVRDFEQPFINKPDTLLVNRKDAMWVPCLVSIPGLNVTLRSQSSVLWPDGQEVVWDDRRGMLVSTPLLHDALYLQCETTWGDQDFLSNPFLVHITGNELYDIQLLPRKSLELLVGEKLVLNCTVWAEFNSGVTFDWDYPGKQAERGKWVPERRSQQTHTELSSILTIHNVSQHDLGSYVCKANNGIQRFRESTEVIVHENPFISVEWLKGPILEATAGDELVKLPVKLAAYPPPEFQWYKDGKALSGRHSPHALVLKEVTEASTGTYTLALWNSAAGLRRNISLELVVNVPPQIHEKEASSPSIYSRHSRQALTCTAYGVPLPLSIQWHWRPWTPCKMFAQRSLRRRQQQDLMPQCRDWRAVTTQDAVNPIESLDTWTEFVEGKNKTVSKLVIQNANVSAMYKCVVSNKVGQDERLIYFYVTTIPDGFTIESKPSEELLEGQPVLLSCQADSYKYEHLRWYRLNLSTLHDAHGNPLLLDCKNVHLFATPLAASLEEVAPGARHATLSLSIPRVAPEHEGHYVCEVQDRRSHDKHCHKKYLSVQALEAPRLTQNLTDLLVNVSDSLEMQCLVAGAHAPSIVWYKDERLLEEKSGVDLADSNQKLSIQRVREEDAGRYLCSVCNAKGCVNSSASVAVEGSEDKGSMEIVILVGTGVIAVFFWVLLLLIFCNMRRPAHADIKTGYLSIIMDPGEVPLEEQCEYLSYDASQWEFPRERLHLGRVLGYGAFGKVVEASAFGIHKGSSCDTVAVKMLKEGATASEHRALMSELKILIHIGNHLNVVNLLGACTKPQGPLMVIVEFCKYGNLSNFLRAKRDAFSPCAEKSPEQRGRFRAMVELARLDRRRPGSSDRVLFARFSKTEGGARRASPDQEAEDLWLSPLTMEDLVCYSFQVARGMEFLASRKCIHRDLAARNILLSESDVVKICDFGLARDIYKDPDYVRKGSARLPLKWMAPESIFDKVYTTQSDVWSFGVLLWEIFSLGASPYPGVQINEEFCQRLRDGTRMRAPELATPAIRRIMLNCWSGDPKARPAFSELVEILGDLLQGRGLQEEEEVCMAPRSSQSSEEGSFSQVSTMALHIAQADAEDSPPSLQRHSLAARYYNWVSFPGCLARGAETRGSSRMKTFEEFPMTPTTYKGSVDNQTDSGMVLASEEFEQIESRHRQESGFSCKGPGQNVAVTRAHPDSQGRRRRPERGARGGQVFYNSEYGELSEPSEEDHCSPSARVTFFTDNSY
Serine/threonine-protein kinase PLK1 (Homo sapiens), sequence (P53350 whole entry): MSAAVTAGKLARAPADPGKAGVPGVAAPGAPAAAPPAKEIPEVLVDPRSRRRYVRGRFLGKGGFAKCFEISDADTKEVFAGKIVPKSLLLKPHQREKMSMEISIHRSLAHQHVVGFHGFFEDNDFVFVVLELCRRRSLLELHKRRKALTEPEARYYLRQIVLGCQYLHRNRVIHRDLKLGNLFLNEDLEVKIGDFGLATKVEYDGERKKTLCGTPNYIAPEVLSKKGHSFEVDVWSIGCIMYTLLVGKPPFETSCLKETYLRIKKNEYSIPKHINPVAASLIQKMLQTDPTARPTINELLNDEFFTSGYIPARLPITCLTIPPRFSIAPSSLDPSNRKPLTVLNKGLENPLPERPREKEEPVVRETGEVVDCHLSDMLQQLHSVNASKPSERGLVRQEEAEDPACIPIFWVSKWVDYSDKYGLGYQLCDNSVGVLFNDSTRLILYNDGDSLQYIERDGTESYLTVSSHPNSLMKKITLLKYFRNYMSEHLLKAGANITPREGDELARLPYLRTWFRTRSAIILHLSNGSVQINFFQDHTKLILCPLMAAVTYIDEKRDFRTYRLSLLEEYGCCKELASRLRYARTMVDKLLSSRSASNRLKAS
Macrophage colony-stimulating factor 1 receptor (Homo sapiens), sequence (P07333 whole entry): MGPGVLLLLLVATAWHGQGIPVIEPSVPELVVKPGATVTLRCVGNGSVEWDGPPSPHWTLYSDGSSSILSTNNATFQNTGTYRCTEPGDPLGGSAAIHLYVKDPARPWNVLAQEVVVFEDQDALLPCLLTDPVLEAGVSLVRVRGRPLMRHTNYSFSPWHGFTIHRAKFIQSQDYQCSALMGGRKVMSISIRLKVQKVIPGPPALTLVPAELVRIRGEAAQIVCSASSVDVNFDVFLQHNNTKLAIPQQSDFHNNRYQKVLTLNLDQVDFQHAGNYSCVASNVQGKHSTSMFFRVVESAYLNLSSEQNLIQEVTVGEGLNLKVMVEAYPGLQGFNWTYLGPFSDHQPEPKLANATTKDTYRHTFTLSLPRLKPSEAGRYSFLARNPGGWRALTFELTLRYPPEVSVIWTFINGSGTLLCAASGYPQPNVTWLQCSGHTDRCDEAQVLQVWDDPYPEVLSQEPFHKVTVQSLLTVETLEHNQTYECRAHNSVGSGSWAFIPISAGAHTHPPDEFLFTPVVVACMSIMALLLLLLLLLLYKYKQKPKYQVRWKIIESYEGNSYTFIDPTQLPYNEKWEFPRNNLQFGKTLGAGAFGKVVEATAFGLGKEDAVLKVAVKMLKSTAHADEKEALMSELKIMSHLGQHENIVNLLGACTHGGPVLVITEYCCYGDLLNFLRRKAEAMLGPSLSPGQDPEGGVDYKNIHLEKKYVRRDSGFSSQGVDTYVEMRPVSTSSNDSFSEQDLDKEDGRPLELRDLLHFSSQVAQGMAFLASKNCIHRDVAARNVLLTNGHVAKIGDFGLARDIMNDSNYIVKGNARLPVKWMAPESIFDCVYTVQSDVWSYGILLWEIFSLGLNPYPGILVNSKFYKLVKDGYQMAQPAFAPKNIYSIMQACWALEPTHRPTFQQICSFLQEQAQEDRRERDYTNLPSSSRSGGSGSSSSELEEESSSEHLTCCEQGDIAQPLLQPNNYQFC
Serine/threonine-protein kinase Nek6 (Homo sapiens), sequence (Q9HC98 whole entry): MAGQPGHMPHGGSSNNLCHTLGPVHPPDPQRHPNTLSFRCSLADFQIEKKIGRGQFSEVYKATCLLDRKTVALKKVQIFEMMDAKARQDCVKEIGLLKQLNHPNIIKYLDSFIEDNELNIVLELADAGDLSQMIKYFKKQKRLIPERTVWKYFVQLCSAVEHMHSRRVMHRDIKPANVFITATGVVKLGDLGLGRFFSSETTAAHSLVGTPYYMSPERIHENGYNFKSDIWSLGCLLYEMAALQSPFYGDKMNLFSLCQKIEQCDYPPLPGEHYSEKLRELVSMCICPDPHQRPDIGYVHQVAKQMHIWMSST

In the case of `COc1ccc(Nc2ncc(-c3ccccc3)o2)cc1OC`, the inhibition [1] is reported as 4.37%, the inhibition [2] is reported as 0.52% and the inhibition [3] is reported as 5.19%. It also gave an inhibition [4] of 0.8%, an inhibition [5] of 2.25% and an inhibition [6] of 0.31%. The inhibition [7] was -2.42%, the inhibition [8] was 1.23% and the inhibition [9] was 0.83%. It also gave an inhibition [10] of -0.52%, an inhibition [11] of 9.31% and an inhibition [12] of 2.85%. For the same compound, the inhibition [13] was 1.53%, the inhibition [14] was 2.17% and the inhibition [15] was 47.1%. The inhibition [16] was 5.08%, the inhibition [17] was 25.5% and the inhibition [18] was 21.9%. For the same compound, the inhibition [19] was 77.2% and the inhibition [20] was 4.17%.

`CCS(=O)(=O)c1ccc(OC)c(Nc2ncc(-c3cccc(F)c3)o2)c1` showed an inhibition [1] of 8.87%, an inhibition [2] of 4.05% and an inhibition [3] of 5.27%. The inhibition [4] was 6.14%, the inhibition [5] was 7.08% and the inhibition [6] was -1.8%. It also gave an inhibition [7] of 1.24%, an inhibition [8] of 4.07% and an inhibition [9] of 0.27%. For the same compound, the inhibition [10] was 7.49%, the inhibition [11] was 16.1% and the inhibition [12] was 7.8%. It also gave an inhibition [13] of 9.98%, an inhibition [14] of 10.5% and an inhibition [15] of 60.3%. It also gave an inhibition [16] of 36.4%, an inhibition [17] of 86.8% and an inhibition [18] of 33.7%. The inhibition [19] was 66.7% and the inhibition [20] was 30.1%.
